# D1 ag: Allosteric Agonists of the Human D1 Dopamine Receptor: qHTS; HEK293 T-REx D1 cells, calcium flux, agonist mode; activation, % at 2 µM; actives 1% (n = 360,000); AID 504660, 2011; also: 0% is about no effect
#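 Agonism was scored from calcium flux recorded over 180 s (1 read/s) after pintool compound addition, following a 10-cycle baseline. Cells were inducible force-coupled HEK293 TREx D1, plated overnight at 30 C and loaded with no-wash calcium dye.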
# TRHR agonist: qHTS for Small Molecule Agonists and Allosteric Enhancers of Human TRH Receptor: Primary Screen for Agonists | Thyrotropin-releasing hormone receptor (Homo sapiens), P34981 | actives 0.18% (n = 360,000) | TRHR cells, calcium flux fluo-8, FDSS agonist mode | activation, % at 2 µM; also: 0% is about no effect
# Target sequence (P34981 whole entry, looked up): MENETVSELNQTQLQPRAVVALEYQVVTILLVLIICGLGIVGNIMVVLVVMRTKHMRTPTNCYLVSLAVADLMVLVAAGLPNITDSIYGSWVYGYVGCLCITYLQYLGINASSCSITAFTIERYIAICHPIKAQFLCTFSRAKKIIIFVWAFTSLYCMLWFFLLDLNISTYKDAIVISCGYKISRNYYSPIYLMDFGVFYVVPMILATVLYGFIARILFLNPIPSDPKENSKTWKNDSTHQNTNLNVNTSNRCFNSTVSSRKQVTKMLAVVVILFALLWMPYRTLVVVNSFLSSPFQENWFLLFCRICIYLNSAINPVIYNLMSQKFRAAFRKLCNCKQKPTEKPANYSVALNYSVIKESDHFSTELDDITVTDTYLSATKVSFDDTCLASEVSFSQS
#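 Fluo-8-loaded TRHR cells; 10 s baseline, compound added, kinetic Ca2+ fluorescence read 1/s, agonist mode.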
# D1 PAM: Potentiators of Human D1 Dopamine Receptor: qHTS. HEK293 TREx D1 cells, calcium flux, dopamine EC20 potentiation. AID 504651, 2011. potentiation, % at 10 µM. actives 0.036% (n = 360,000); in the data active = potentiation above about 30%; also: 0% is about no effect
# USP1-UAF1 inh: Inhibitors of USP1/UAF1: Primary Screen; Potency, µM (highest dose often 57.1 µM), inactives show top-dose activity change, negative = inhibition, most hits filed as inhibitors; actives 0.23% (n = 390,000); recombinant USP1/UAF1, Ub-Rhodamine cleavage fluorescence; Ubiquitin carboxyl-terminal hydrolase 1 (Homo sapiens), O94782; AID 743255, 2014; active = well fitted inhibition curve with a large enough effect; inconclusive = small, poorly fitted or top-dose-only effect; inactive = no such curve, though single readings can be large or run the other way; also: potency is read from the fitted curve at half-maximal effect; % is scaled to controls: 0 for no effect and ±100 for the full control effect; nearly all actives have a fitted effect of over 60% in size
#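 USP1/UAF1 complex at 1 nM was preincubated with compound for 15 min at room temperature, then Ub-Rho substrate (150nM final) was added. Fluorescence (480/540 nm) was read kinetically, 6 reads every 60 seconds.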
# TRHR PAM: qHTS for Small Molecule Agonists and Allosteric Enhancers of Human TRH Receptor: Primary Screen for Enhancers | Thyrotropin-releasing hormone receptor (Homo sapiens), P34981 | TRHR cells, fluo-8 calcium fluorescence, EC20 TRH enhancement | enhancement, % at 2 µM | actives 0.66% (n = 360,000); in the data active = enhancement above about 30%; also: 0% is about no effect
#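 TRHR-expressing cells loaded with fluo-8 calcium dye were read kinetically (ex 480/em 530) during compound addition, then stimulated with an EC20 of TRH (10 nM final). Enhancement of the Gq-mediated intracellular calcium response was scored.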
# D1 antagonist: Antagonist of Human D 1 Dopamine Receptor: qHTS; D(1A) dopamine receptor (Homo sapiens), P21728; HEK293 TREx D1 cells, calcium flux, dopamine EC80; hits give low values; activity change, negative = inhibition, % at 10 µM; actives 3.2% (n = 360,000); AID 504652, 2011; in the data active = activity change below about -30%; also: % is scaled to controls: 0 for no effect and ±100 for the full control effect
#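 Cells carrying a force-coupled, tetracycline-inducible human D1 receptor report calcium flux. Each well gets a 10 s baseline, compound with 180 s monitoring, then an EC80 dopamine stimulus with a second 180 s kinetic read.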
# Active calls of the source: *; ? = inconclusive; . = not tested or not shown. The list is not random: actives were taken first. Their share in the collection is about 4.4%. Rule as the data show it, unless noted: active = activation above about 30%; inactive = the rest.
SMILES,D1 ag,TRHR agonist,D1 PAM,USP1-UAF1 inh,TRHR PAM,D1 antagonist
Cc1ccc(C)n1-n1cnc2sc3c(c2c1=O)CCC3,2,0,-11,-3%,-2,-33*
COc1ccc(CN2CCN(CCCc3ccccc3)CC2)c(OC)c1,5,0,-3,.,55*,5
CC(C)N(C(=O)CSc1nc2ccc(Cl)cc2[nH]1)c1ccccc1,20,-1,1,-4%,-1,-44*
CCc1cccc(NC(=O)Cn2c(C(=O)OC)cc3occc32)c1,0,0,-3,-16%,36*,29
O=C(Nc1ccccc1Oc1ccccc1)c1cc([N+](=O)[O-])ccc1Cl,3,-1,-10,-22%,41*,-1
Cc1cc(C)cc(NC(=O)c2cc(S(=O)(=O)N3CCc4ccccc43)cn2C)c1,1,0,-1,-3%,-4,0
Cn1nc(-c2ccc(OCC(=O)Nc3ccc(Cl)cc3)cc2)c2ccccc2c1=O,14,-1,-4,?,35*,2
O=c1c2ccccc2[nH]c(=S)n1CCCN1CCC(Cc2ccccc2)CC1,0,0,-28,-20%,2,-31*
CCC1(C)Cc2nc3[nH]c(=S)n(-c4ccc(C)cc4)c(=O)c3cc2CO1 (centres undefined),2,-1,7,-22%,9,-2
CCCCc1nn(-c2cc(Cl)ccc2OC)c2c1C(=O)CC(C)(C)C2,6,0,-4,?,3,13
O=C(CSc1ccc(-c2ccc(Br)cc2)nn1)N1CCOCC1,4,0,-1,-6%,0,-2
CCOc1ccccc1CNCc1c(C(=O)O)n(Cc2ccc(F)cc2)c2cc(C)ccc12,0,0,9,?,-1,18
O=C(NCc1ccco1)C1CCN(C(=O)c2cc3sccc3n2Cc2ccc(F)cc2)CC1,12,0,-4,-19%,5,-32*
O=C(COC(=O)c1ccccc1Cl)Nc1cccc(S(=O)(=O)N2CCCCC2)c1,.,.,.,-26%,.,.
CN1CC2(C)OC(=O)C(Cl)=C2CC1c1ccccc1 (centres undefined),3,0,-6,-7%,-3,-55*
O=C1C2C(c3ccccc3)C=CC(c3ccccc3)C2C(=O)N1C1CCCCC1 (centres undefined),3,0,1,-16%,35*,9
COc1ccc(CCNc2nc(SCc3cccc(Cl)c3)nc3ccccc23)cc1OC,5,0,5,?,3,16
Nc1cc(=O)[nH]c2nnc(SCC(=O)Nc3cccc4ccccc34)n12,0,0,3,-10%,3,-45*
CC(=O)N1C(c2ccccc2O)C[C@]2(C)CC(=O)NC12 (some centres undefined),2,1,1,-14%,36*,9
O=C(O)CCN1C(=O)C2C3C=CC(C3)C2C1=O (centres undefined),3,0,9,-2%,7,8
CSc1cccc(NC(=O)Cn2c(=O)n(Cc3ccccc3)c(=O)c3sc4ccccc4c32)c1,6,0,-2,-12%,0,2
Cc1ccc(CN2CCSc3ccc(C(=O)Nc4ccc(C)cc4)cc32)cc1,2,-1,-2,-14%,-2,6
CCCN(C(=O)Cn1cnc2sc(C)c(S(=O)(=O)N3CCN(c4ncccn4)CC3)c2c1=O)c1cccc(C)c1,-1,0,1,-26%,-7,3
COc1ccccc1NC(=O)/C(C#N)=C/c1cccnc1,-1,0,-6,-14%,-5,-31*
O=C(NC1CCN(Cc2ccc(Cl)c(Cl)c2)CC1)c1ccccc1,6,0,-6,-24%,-2,-33*
SMILES,D1 ag,TRHR agonist,D1 PAM,USP1-UAF1 inh,TRHR PAM,D1 antagonist
Cc1c(Cl)cccc1-n1ncc(C(=O)Nc2ccc(Br)cc2F)c1C1CCNCC1,12,2,2,-11%,-12,10
CCOC(=O)/C=c1\s/c(=C\c2ccccc2C)c(=O)n1CC(=O)NCc1ccc2c(c1)OCO2,5,0,-10,-16%,-1,-57*
COc1ccc(S(=O)(=O)N2CCCN(CC(=O)Nc3ccc(OC)cc3OC)CC2)cc1,0,-2,-4,-5%,-2,-9
COc1ccccc1CNS(=O)(=O)c1ccc(-n2cnnn2)c(C)c1,7,1,-8,-17%,-6,-31*
COc1ccc(CCNCC(O)COc2cccc(Br)c2)cc1 (centres undefined),30*,4,5,-14%,0,-1
O=C(O)c1cccc(NC(=O)c2cc3cc(Br)cc(Br)c3oc2=O)c1,1,0,0,-18%,3,6
O=C(O)c1ccc(/C=N/NC(=O)c2cc3c(ccc4ccccc43)o2)cc1,5,0,7,-23%,2,-7
COc1ccc(Nc2c(C)cccc2C)cc1,3,0,-17,-17%,-3,-38*
Cc1noc(C)c1S(=O)(=O)N1CCN(c2ccccc2)CC1,0,0,.,-10%,13,-63*
O=C(Cn1c(=O)n(Cc2ccc(F)cc2)c(=O)c2sc3ccccc3c21)NCc1ccccc1,3,-1,-1,-10%,9,-5
N#Cc1cc(C(=O)c2ccccc2O)cn(-c2ccc(Cl)cc2)c1=O,19,19,-3,-22%,0,-2
Cc1ccc(NC(=O)c2cc3c(=O)n(Cc4cccnc4)ccc3nc2C)cc1F,0,0,-2,7%,6,-13
COc1ccc(S(=O)(=O)NCc2ccc3c(c2)OCO3)cc1OC,0,0,-8,-7%,-2,-55*
Cc1ccc(NC(=O)NC2CCCCCCC2)cc1,1,0,-11,-19%,-3,-32*
CCCCCn1cc2c(c1-c1ccc(Cl)cc1)c(=O)n(C)c(=O)n2C,0,-1,0,5%,4,-2
COc1ccc(-c2nn(-c3ccccc3)cc2C(=O)N(C)CC(=O)Nc2cccc(F)c2)cc1,3,0,-4,-20%,3,-14

# Source: PubChem BioAssay
